PubChem BioAssay AID2419 (Southern Research Specialized Biocontainment Screening …, 2010)
Measured potencies and affinities stand elsewhere. Calls of active or inactive are those of the source. How the calls were made is not given here.

experiment: West Nile virus cytopathic effect inhibition, cell-based (AID 2419); details: West Nile virus-infected cells, stronger effect = higher value; at 200 µM unless noted

Question: Which max CPE inhibition does the source give for `COc1ccc(Cn2nc(C)cc2OC(=O)c2c(F)cccc2F)cc1` here?
Answer: The max CPE inhibition was 1.63% (inactive).

Question: Which max CPE inhibition does the source give for `COc1ccc(Cn2nc(C)cc2OC(=O)c2c(F)ccc(C)c2F)cc1` here?
Answer: The max CPE inhibition was 14% (inactive).

Question: With `O=C(CSc1nc2ccccc2c(=O)n1-c1ccc(F)cc1)Nc1ccc2c(c1)CCC2` as the compound, how does the max CPE inhibition read?
Answer: Its max CPE inhibition is 29.6% [at 100 µM] (inactive).

Question: Which max CPE inhibition does the source give for `OC1c2cc(Cl)cc(Cl)c2N=C2CCCN21` (stereo not given) here?
Answer: The max CPE inhibition was 1.94% [at 0.78 µM] (inactive).

Question: Which max CPE inhibition does the source give for `OC1c2cc(I)ccc2N=C2CCCN21` (stereo not given) here?
Answer: The max CPE inhibition was 0.77% [at 0.39 µM] (inactive).

Question: For `C=CCN(C(=O)c1ccccc1Cl)c1nc(-c2ccc(OC)cc2)cs1`, which max CPE inhibition is on record?
Answer: The max CPE inhibition was 1.14% (inactive).

Question: Which max CPE inhibition does the source give for `COc1ccc(Cn2nc(C)cc2OC(=O)c2ccccc2)cc1` here?
Answer: The max CPE inhibition was 1.5% (inactive).

Question: For `Cc1cc(OC(=O)c2c(F)cccc2F)n(Cc2ccccc2)n1`, which max CPE inhibition is on record?
Answer: Its max CPE inhibition is 1.92% (inactive).

Question: Which max CPE inhibition does the source give for `OC1c2c(F)cccc2N=C2CCCCN21` (stereo not given) here?
Answer: Its max CPE inhibition is 0.91% [at 0.39 µM] (inactive).

Question: Which max CPE inhibition does the source give for `Cc1cccc2c(=O)n(-c3ccccc3)c(SCC(=O)Nc3ccc4c(c3)CCC4)nc12` here?
Answer: The max CPE inhibition was 2.82% [at 25 µM] (inactive).

Question: For `O=C(CSc1nc2cccc(I)c2c(=O)n1-c1ccccc1)Nc1ccc2c(c1)CCC2`, which max CPE inhibition is on record?
Answer: The max CPE inhibition was 3.08% (inactive).

Question: With `O=C(CSc1nc2cccc(F)c2c(=O)n1-c1ccccc1)Nc1ccc2c(c1)CCC2` as the compound, how does the max CPE inhibition read?
Answer: The max CPE inhibition was 2.29% [at 25 µM] (inactive).

Question: With `Cc1ccc2nc(SCC(=O)Nc3ccc4c(c3)CCC4)n(-c3ccccc3)c(=O)c2c1` as the compound, how does the max CPE inhibition read?
Answer: The max CPE inhibition was 6.42% [at 25 µM] (inactive).

Question: Which max CPE inhibition does the source give for `O=C(CSc1nc2ccc(F)cc2c(=O)n1-c1ccccc1)Nc1ccc2c(c1)CCC2` here?
Answer: The max CPE inhibition was 3.95% (inactive).

Question: With `OC1c2c(F)cccc2N=C2CCCN21` (stereo not given) as the compound, how does the max CPE inhibition read?
Answer: Its max CPE inhibition is 0.91% [at 0.39 µM] (inactive).

Question: With `O=C(CSc1nc2ccccc2c(=O)n1-c1ccc(F)cc1F)Nc1ccc(N2CCOCC2)cc1` as the compound, how does the max CPE inhibition read?
Answer: The max CPE inhibition was 1.05% [at 0.39 µM] (inactive).

Question: For `OC1c2c(F)cccc2N=C2CCCCCN21` (stereo not given), which max CPE inhibition is on record?
Answer: The max CPE inhibition was 1.99% [at 0.39 µM] (inactive).

Question: For `OC1c2cc(Br)ccc2N=C2CCCCN21` (stereo not given), which max CPE inhibition is on record?
Answer: The max CPE inhibition was 0.62% [at 3.13 µM] (inactive).

Question: With `OC1c2cc(Br)ccc2N=C2CCCCCN21` (stereo not given) as the compound, how does the max CPE inhibition read?
Answer: The max CPE inhibition was 6.41% [at 0.78 µM] (inactive).

Question: Which max CPE inhibition does the source give for `COc1cccc2c(=O)n(-c3ccccc3)c(SCC(=O)Nc3ccc4c(c3)CCC4)nc12` here?
Answer: The max CPE inhibition was 2.38% [at 12.5 µM] (inactive).
